# “And” between values parts separate entries of the source, which are not always exact repeats. Equal values may be shown once. Inconclusive results are not listed. Where a call stands in place of a potency, no number is given. A structure can be active in one record and inactive in another. The source made the active and inactive calls. Unless noted, calls come from the whole dose curve; as a rule, active = well fitted curve in the direction sought with a large enough effect in the repeat runs; inconclusive = weak or mixed curves; inactive = no such curve, though single readings can be large; an effect the other way counts as inactive or inconclusive.
# Key:
# [1] = qHTS assay to identify small molecule agonists of the vitamin D receptor (VDR) signaling pathway - cell viability counter screen (AID 743224); note: nearly all actives have a fitted effect of over 50% in size; note: potency is the fitted concentration of half-maximal effect
# Summary of the method: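 Cytotoxicity counter screen: VDR-bla cells, 16 h compound exposure at 37C, 5% CO2; CellTiter-Glo luminescence, 30 min RT, same wells as bla read.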
# [2] = qHTS assay to identify small molecule antagonists of the vitamin D receptor (VDR) signaling pathway - cell viability counter screen (AID 743225); note: nearly all actives have a fitted effect of over 50% in size; note: potency is the fitted concentration of half-maximal effect
# Summary of the method: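 Cytotoxicity counter screen read by CellTiter-Glo luminescence (30 min, room temperature) in the same wells as the VDR-bla antagonist readout. HEK 293T VDR-UAS-bla cells had 16 h at 37C with compound and 3 nM (final) 1-alpha,25-dihydroxyvitamin D3, then 2 h with FRET substrate.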
# [3] = qHTS assay to identify small molecule agonists of the NFkB signaling pathway (AID 1159509; active = well fitted curve in the direction sought with a large enough effect in the signal ratio in the repeat runs, not every such curve was filed as active; the % refers to the signal ratio; note: series mostly up to about 61 µM)
# Summary of the method: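 Agonist activity was read as beta-lactamase-driven FRET change (460 and 530 nm emission, 405 nm excitation) following 1.5 hr substrate loading at room temperature. Beforehand, ME-180 NFkB-bla reporter cells were treated with compounds for 5 hr at 37 C.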
# [4] = qHTS assay to identify small molecule agonists of the NFkB signaling pathway - cell viability counter screen (AID 1159515; calls by dose curve; note: series mostly up to about 61 µM; nearly all actives have a fitted effect of over 55% in size)
# Summary of the method: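 ME-180 NFkB-bla cells, 2,000/well; overnight attach; compound 5 hr, 37 C/5% CO2; LiveBLAzer substrate 1.5 hr RT; then CellTiter-Glo in same wells, 30 min RT, luminescence read.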
# [5] = qHTS assay to identify small molecule agonists of the endoplasmic reticulum stress response signaling pathway (AID 1159516; active = well fitted activation curve with a large enough effect in the signal ratio in the repeat runs, not every such curve was filed as active; the % refers to the signal ratio)
# Summary of the method: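 HeLa ESRE-bla reporter line; cpd 5 h, 37 C/5% CO2; LiveBLAzer B/G FRET substrate 2 h RT; ex 405, em 460/530 nm.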
# [6] = qHTS assay to identify small molecule agonists of the endoplasmic reticulum stress response signaling pathway - cell viability counter screen (AID 1159517; calls by dose curve; note: nearly all actives have a fitted effect of over 50% in size; note: potency is the fitted concentration of half-maximal effect)
# Summary of the method: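 Cpd-treated ESRE-bla HeLa (5 hr, 37 C) → LiveBLAzer 2 hr RT → CellTiter-Glo 30 min RT → luminescence.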
# [7] = qHTS assay to identify small molecule antagonists of the retinoid-related orphan receptor gamma (ROR-gamma) signaling pathway - cell viability counter screen (AID 1159520); note: nearly all actives have a fitted effect of over 50% in size; note: potency is the fitted concentration of half-maximal effect
# Summary of the method: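 Tet-on ROR gamma CHO cells (1,000/well) were plated 4 hr, given compounds in DMSO for 2 hr at 37 C, then induced with 1 uM final doxycycline for 16 hr. Viability was read as ATP by CellTiter-Glo luminescence after 30 min.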
# [8] = biological target: Nuclear receptor ROR-gamma (Homo sapiens) (UniProt P51449); assay: qHTS assay to identify small molecule antagonists of the retinoid-related orphan receptor gamma (ROR-gamma) signaling pathway (AID 1159521; note: nearly all actives have a fitted effect of over 50% in size; note: potency is the fitted concentration of half-maximal effect)
# Summary of the method: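 Antagonist read-out: drop in luminescence (ONE-Glo) from an RORE-LUC reporter in CHO cells with doxycycline-inducible ROR-gamma; 2 hr compound pretreatment, 1 uM doxycycline, 16 hr incubation at 37 C.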
# [9] = qHTS assay to identify small molecule agonists of the AP-1 signaling pathway - cell viability counter screen (AID 1159525; calls by dose curve; note: nearly all actives have a fitted effect of over 55% in size)
# Summary of the method: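 Each titration point was normalised to DMSO and tetra n-octyl ammonium bromide controls. The read was Cell Titer Glo luminescence after 30 min at RT, following 5 h compound exposure of ME-180 AP-1-bla cells at 37 °C.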
# [10] = qHTS assay to identify small molecule agonists of the AP-1 signaling pathway (AID 1159526; calls by dose curve)
# [11] = biological target: Retinoic acid receptor RXR-alpha (Homo sapiens) (UniProt P19793); assay: qHTS assay to identify small molecule agonists of the RXR signaling pathway (AID 1159527; calls by dose curve; note: nearly all actives have a fitted effect of over 35% in size; note: potency is the fitted concentration of half-maximal effect)
# Retinoic acid receptor RXR-alpha (Homo sapiens), sequence (P19793 whole entry, looked up): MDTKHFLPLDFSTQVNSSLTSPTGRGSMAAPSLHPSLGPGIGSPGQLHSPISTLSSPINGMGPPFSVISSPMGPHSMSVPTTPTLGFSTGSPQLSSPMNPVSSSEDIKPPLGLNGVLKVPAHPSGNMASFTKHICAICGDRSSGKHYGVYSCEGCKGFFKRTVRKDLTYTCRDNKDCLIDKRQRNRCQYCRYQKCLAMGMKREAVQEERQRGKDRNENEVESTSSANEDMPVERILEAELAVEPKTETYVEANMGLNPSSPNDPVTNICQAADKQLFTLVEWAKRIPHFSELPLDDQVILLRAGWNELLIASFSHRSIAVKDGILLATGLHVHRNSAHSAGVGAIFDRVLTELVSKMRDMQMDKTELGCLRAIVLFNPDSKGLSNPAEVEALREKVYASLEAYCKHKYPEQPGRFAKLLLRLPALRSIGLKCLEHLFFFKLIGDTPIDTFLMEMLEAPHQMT
# Summary of the method: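 Agonist-mode beta-lactamase reporter assay: HEK 293T RXR-alpha-UAS-bla cells treated 16 hr at 37 C with compounds, 9-cis retinoic acid as positive control. LiveBLAzer FRET substrate, 405 nm excitation, 460/530 nm emission.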
# [12] = qHTS assay to identify small molecule antagonists of the retinoid acid receptor (RAR) signaling pathway - cell viability counter screen (AID 1159551); note: nearly all actives have a fitted effect of over 35% in size
# Summary of the method: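 C3RL4 RARE-luciferase line; cpds + retinol 1 uM final, 6 h, 37 C/5% CO2; CellTiter-Glo ATP luminescence, 30 min RT.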
# [13] = qHTS assay to identify small molecule antagonists of the retinoic acid receptor (RAR) signaling pathway (AID 1159552; note: nearly all actives have a fitted effect of over 50% in size)
# Summary of the method: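 Luminescent RARE reporter read-out in C3RL4 cells: 6 hr co-treatment at 37 C of test compounds with retinol at 1 uM final. Cells plated overnight beforehand; luciferase reagent incubated 30 min at room temperature before reading.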
# [14] = qHTS assay to identify small molecule agonists of the retinoic acid receptor (RAR) signaling pathway (AID 1159553); note: potency is the fitted concentration of half-maximal effect
# Summary of the method: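 RARE-luc C3RL4 cells; overnight attachment 37 C/5% CO2; compound (DMSO) 6 hr; luciferase reagent, 30 min RT; luminescence read-out.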
# [15] = qHTS assay to identify small molecule agonists of the RXR signaling pathway - cell viability counter screen (AID 1159529); note: nearly all actives have a fitted effect of over 50% in size; note: potency is the fitted concentration of half-maximal effect
# Summary of the method: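 CellTiter-Glo luminescence gave viability in the wells also read for beta-lactamase. Cells (RXR-alpha-UAS-bla HEK 293T, 2% charcoal-stripped FBS medium) had 5 hr plating, then 16 hr compound exposure at 37 C; tetraoctyl ammonium bromide served as positive control.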
# [16] = qHTS assay to identify small molecule antagonists of the estrogen related receptor (ERR) signaling pathway - cell viability counter screen (AID 1224818); note: series mostly up to about 46 µM
# Summary of the method: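 Fluorescence from CellTiter-Fluor, read 30 min after reagent addition at 37 C, measured viability of ERR cells exposed to compounds for 17.5 h. Cells had settled 6 h before dosing.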
Structure (SMILES),Potency [1],Potency [2],outcome [3],outcome [4],outcome [5],Potency [6],Potency [7],Potency [8],Potency [9],Potency [10],Potency [11],Potency [12],Potency [13],Potency [14],Potency [15],outcome [16]
O=C(O)c1ccc([N+](=O)[O-])cc1,inactive,inactive,inactive,inactive,inactive,inactive,inactive,inactive,inactive,inactive,inactive,inactive,–,–,–,–
Oc1ccc2ccccc2c1N=Nc1ccccc1,inactive,inactive,inactive,inactive,–,inactive,–,inactive,inactive,–,inactive,inactive,inactive,12.2 µM (active),–,–
C=C1CC[C@H](O)CC1=C/C=C1\CCC[C@]2(C)[C@@H]([C@H](C)/C=C/[C@H](C)C(C)C)CC[C@@H]12,–,inactive,inactive,inactive,inactive,inactive,–,–,inactive,–,–,inactive,inactive,61.1 µM (active),–,–
C=C(C)C(=O)OCCCCCC,inactive,inactive,inactive,inactive,inactive,inactive,inactive,–,inactive,inactive,inactive,inactive,inactive,inactive,inactive,–
Cc1cc(NS(=O)(=O)c2ccc(N)cc2)no1,inactive,inactive,inactive,inactive,inactive,inactive,–,inactive,inactive,inactive,–,inactive,–,inactive,inactive,–
CCCCOCCOCCOC(=O)CCCCC(=O)OCCOCCOCCCC,inactive,inactive,inactive,inactive,inactive,inactive,–,inactive,inactive,inactive,inactive,inactive,inactive,inactive,inactive,–
NCCc1ccc(O)c(O)c1,inactive,inactive,inactive,inactive,inactive,inactive,–,inactive,inactive,inactive,inactive,inactive,–,–,inactive,inactive
CC1CC(OC(=O)c2ccccc2O)CC(C)(C)C1 (stereo not drawn),34.3 µM (active) and inactive,inactive,inactive,inactive,inactive,inactive,–,inactive,inactive,–,inactive,inactive,inactive,inactive,inactive,–
CC(C)(CO)COC(=O)C(C)(C)CO,inactive,inactive,inactive,inactive,inactive,inactive,–,–,inactive,inactive,inactive,inactive,inactive,inactive,–,–
O=C(Oc1ccccc1)c1ccc(O)cc1,inactive,inactive,inactive,inactive,inactive,inactive,–,inactive,inactive,inactive,inactive,inactive,inactive,19.4 µM (active) and 30.6 µM (active),inactive,–
CCCCCCCCCCC=CC1CC(=O)OC1=O (stereo not drawn),inactive,inactive,inactive,inactive,inactive,inactive,–,54.8 µM (active) and inactive,inactive,inactive,inactive,inactive,–,–,inactive,–
Cn1c([N+](=O)[O-])cnc1COC(N)=O,inactive,inactive,inactive,inactive,inactive,inactive,–,inactive,inactive,inactive,inactive,inactive,inactive,inactive,–,–
CCc1ccccc1O,inactive,inactive,inactive,inactive,inactive,inactive,–,30.5 µM (active) and inactive,inactive,inactive,5.47 µM (active) and inactive,inactive,inactive,inactive,inactive,–
c1ccc2[nH]cnc2c1,inactive,inactive,inactive,inactive,inactive,inactive,–,inactive,inactive,inactive,inactive,inactive,inactive,inactive,–,–
CN(C)c1cccc(O)c1,inactive,inactive,inactive,inactive,inactive,inactive,–,–,inactive,inactive,inactive,inactive,inactive,inactive and 34.4 µM (active),inactive,–
CS(=O)(=O)c1ccc([C@@H](O)[C@@H](CO)NC(=O)C(Cl)Cl)cc1,inactive,inactive,inactive,inactive,inactive,inactive,inactive,–,inactive,inactive,inactive,inactive,–,–,inactive,–
S=c1nc[nH]c2nc[nH]c12,15.1 µM (active) and 10.6 µM (active),4.25 µM (active),inactive,inactive,inactive,–,inactive,inactive,inactive,inactive,–,–,inactive,inactive,3.01 µM (active),–
OCC#CCO,inactive,inactive,inactive,inactive,–,inactive,inactive and 54.5 µM (active),inactive,inactive,inactive,inactive,inactive,inactive,inactive,inactive,–
OC[C@@H](O)[C@H](O)[C@H](O)[C@@H](O)CO,inactive,inactive,inactive,inactive,inactive,inactive,–,inactive,inactive,inactive,inactive,inactive,inactive,inactive,–,–
ClC1=C(Cl)C(Cl)(Cl)C(Cl)=C1Cl,inactive,inactive,inactive,inactive,–,27.7 µM (active) and 49 µM (active),–,inactive,inactive,inactive,inactive,inactive,inactive,inactive and 68.6 µM (active),inactive,–

# Reference: PubChem BioAssay (Tox21)
